Shn3 inh set2 = reduces Shn3 3'UTR luciferase signal in osteoblasts; Clone20 osteoblast Shn3 3'UTR firefly luciferase, 24 h; inhibition, % at 12.5 µM; actives 0.52% (n = 360,000);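 active = mean inhibition of at least 75% with every replicate also reaching 75%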;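 also: 0% = median of neutral control wells and 100% = pilot-screen positive control compound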
CF NFkB inh = cystic fibrosis NF-kB activation inhibition; KKLEB NF-kB-GFP reporter, PAF-induced, GFP fluorescence overnight; inhibition, % at 5 µM; actives 0.86% (n = 360,000); AID 588850;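 active = at least 50% inhibition at 5 µM, scaled per plate between neutral and stimulator controls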;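 also: PAF is a Pseudomonas aeruginosa culture filtrate used as stimulus; plate controls were PAF-stimulated DMSO wells for no effect and unstimulated DMSO wells for full effect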
Peg3 promoter = reduces Peg3 promoter-driven luciferase expression in HeLa; HeLa PEG-Prom luciferase reporter, luminescence, overnight; inhibition, % at 20 µM; actives 1.7% (n = 360,000); AID 588405;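 active = inhibition of at least 50% at 20 µM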
KKLEB tox = CF airway cell cytotoxicity counter-screen; actives 0.36% (n = 360,000); activity change (cytotoxicity), % at 5 µM; AID 602141; KKLEB CF airway cells viability, ATPlite luminescence, overnight; active compounds read low; cells stimulated with P. aeruginosa culture filtrate;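 active = corrected activity change at or below -50% at 5 µM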
HIF-2a block = blocks HIF-2a reporter activity. 786-0 RCC cells HIF-2a reporter, luciferase luminescence, overnight. inhibition, % at 18.8 µM. actives 0.72% (n = 360,000). AID 624352;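 active = inhibition of the luminescence signal of 40% or more relative to plate controls, in a single-dose primary screen at 18.75 µM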
CF NFkB inh conf = CF NF-kB inhibition confirmation, single concentration; inhibition, % at 5 µM; shares compounds with CF NFkB inh; AID 602472; KKLEB CF airway cells, PAF-induced NF-kB-GFP fluorescence, overnight; actives 64% (n = 1,300); in the data active = inhibition above about 40%;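 also: stimulus PAF is a Pseudomonas aeruginosa filtrate and not platelet activating factor; plate controls were DMSO wells with stimulus for no effect and unstimulated DMSO wells for full effect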
* hit, by the source's call; . = no result given. Sampled rows, rich in hits. Any-hit rate of the full collection: about 2.6%.

SMILES	Shn3 inh set2	CF NFkB inh	Peg3 promoter	KKLEB tox	HIF-2a block	CF NFkB inh conf
COc1cc2cncc(Cc3ccc(Cl)cc3)c2cc1OC	45	72*	6	-14	9	87*
NC(c1csc(NC(=O)Nc2cccc(Cl)c2)n1)c1ccccc1Cl (stereo unspecified)	2	91*	100*	-16	-43	77*
Cc1c(C(=O)Nc2ccc(F)cc2)oc2ccc(S(=O)(=O)N3CCCC3)cc12	-7	13	16	-17	9	.
c1ccc(-c2sc3ccccc3c2-c2ccc(OCCN3CCCC3)cc2)cc1	-3	52*	93*	-42	0	-5
Cc1ccc(CC(=O)OC(C)C(=O)NC2CCCCC2C)cc1C (stereo unspecified)	-6	-11	6	3	9	.
Cc1cc(=O)n2nc(N3CCCC(C(=O)NC4CCCCC4C)C3)sc2n1 (stereo unspecified)	-12	10	-21	-3	6	.
OCC1CCCN(c2ncnc3scc(-c4ccccc4)c23)C1 (stereo unspecified)	-5	50*	22	-28	21	40*
CC(C)(CO)CNc1ccn2nccc2n1	19	53*	-2	1	16	60*
O=c1c2ccccc2ncn1-c1ccc(Cl)c(Cl)c1	-4	10	-38	-2	-49	.
Cc1cccc2c1NC(=O)/C2=C\C(=O)c1cccs1	16	74*	74*	-42	45*	47*
Cc1ccc(NC(=S)NC(=O)c2ccccc2)cc1NC(=S)NC(=O)c1ccccc1	-5	64*	-52	-27	-206	27
O=Nc1ccc(NO)c2ccccc12	41	85*	-23	-19	0	54*
Cc1ccc(-c2ccc(CN3C(C(C)C)C(=O)N(Cc4cn(CCC5OCCO5)nn4)CCS3(=O)=O)cc2)c(C)c1 (stereo unspecified)	21	65*	16	-14	-18	36
Cc1ccc2cc(/C=C/C(=O)c3ccco3)c(Cl)nc2c1	-182	64*	-165	-31	-224	-101
CCOC(=O)c1c(C)nc2sc3c(c2c1-c1ccc(OC)cc1)NC(c1ccc(OC)cc1)NC3=O (stereo unspecified)	3	4	33	6	7	.
Cc1c(C(=O)NCC2CCCO2)oc2ccc(S(=O)(=O)N3CCCCC3)cc12 (stereo unspecified)	1	11	15	2	4	.
CC(NC(=O)OCc1ccccc1)C(=O)Oc1cc2oc(=O)cc(-c3ccccc3)c2cc1Cl (stereo unspecified)	0	63*	-15	-8	5	93*
CCOc1ccc(CCN2C(=S)N([C@@H](CC(C)C)CN3CCCC3CN3C(=S)NC[C@@H]3CC(C)C)C[C@@H]2Cc2ccc(O)cc2)cc1 (stereo partly specified)	18	53*	10	-9	-20	63*
CCOC(=O)C1=C(C)Nc2ccccc2N=C1NC(=O)c1oc2ccccc2c1COC	4	55*	65*	-15	4	58*
Cc1ccccc1-c1ccc(CN2C(C)C(=O)N(Cc3cn(Cc4ccco4)nn3)CCS2(=O)=O)cc1 (stereo unspecified)	-6	60*	27	7	2	19
COc1ccccc1-c1cc(C(F)(F)F)c(C#N)c(=O)[nH]1	-18	7	-1	-1	7	.
Cc1ccc(C(=O)Nc2cccc(C(F)(F)F)c2)cc1Nc1cnccn1	12	51*	-3	0	1	43*
CSc1ncccc1C(=O)OCC(=O)Nc1cccc(S(=O)(=O)N2CCOCC2)c1	15	-11	14	-2	13	.
Nc1cc(Nc2ccc(Br)cc2)nc(N)n1	-10	14	-201	2	-199	.
Cc1ccc(N2C(=O)C3C4C=CC(CNC(=S)Nc5cccc(Cl)c5)(O4)C3C2=O)cc1 (stereo unspecified)	56	-5	24	-12	-5	.
SMILES	Shn3 inh set2	CF NFkB inh	Peg3 promoter	KKLEB tox	HIF-2a block	CF NFkB inh conf
COc1ccc(-c2nn(-c3ccccc3)cc2/C=N/NC(=S)NC(C)C)cc1OC	29	-11	46	0	32	.
CCn1c2ccccc2c2cc(/C=N/O)ccc21	14	72*	-20	-9	3	62*
COc1cccc(Nc2nnc(SCC(=O)N(CC(C)C)CC(C)C)s2)c1	31	9	2	-2	-37	.
c1csc(Cc2nn3c(-c4ccncc4)nnc3s2)c1	6	50*	-5	5	18	49*
CCOC(=O)/C(C#N)=C/c1cccc(F)c1	3	-10	1	4	11	.
COc1ccc(OCC(O)CN2CCC(CN3C(=O)c4cccc5cccc(c45)C3=O)CC2)cc1 (stereo unspecified)	7	-17	12	-4	6	.
C=C1CC2C(CCC3(C)C2CCC3(O)C(C)=O)C2(C)CCC(=O)C=C12 (stereo unspecified)	14	30	7	-11	23	.
CCN1CCN(C(=O)CN(CC)S(=O)(=O)c2ccc3ccccc3c2)CC1	-8	-6	15	7	9	.
COc1ccccc1NC(=O)C1CCN(S(=O)(=O)c2cccs2)CC1	0	6	-10	13	4	.
O=c1oc2ccc(Br)cc2cc1S(=O)(=O)c1ccc(F)cc1	-7	58*	50*	-7	-21	22
Cc1ccccc1OCC(=O)OCC(=O)NCCc1ccccc1	9	10	7	-2	11	.
Nc1c([N+](=O)[O-])cc(-c2cnc[nH]2)cc1[N+](=O)[O-]	-7	-22	5	-10	5	.
COC(=O)C1=C(C)NC(=O)NC1c1ccc(OC(=O)c2ccco2)cc1 (stereo unspecified)	-13	12	-5	-7	21	.
Cc1ccc(CN2CCC(Oc3cccc(C(=O)NCc4cccnc4)c3)CC2)o1	11	-2	10	-8	11	.
O=C(NCCc1ccc(F)cc1)c1coc(=O)c(Br)c1	-11	81*	48	18	13	83*
CN1CCN(c2ncnc3scc(-c4ccccc4Cl)c23)CC1	17	71*	3	-26	14	74*
O=C1NC(=NCc2ccccc2)NC1(c1ccccc1)c1ccccc1	16	11	13	-14	-2	.
COCCn1c(=NC(=O)c2sc3ccccc3c2Cl)sc2cc(S(N)(=O)=O)ccc21	70	55*	10	-46	18	24
CCOC(=O)CN1C(=O)N[C@@H](CCc2ccccc2)[C@@H](C(=O)OC)[C@H]1C	3	10	14	2	6	.

Screens from PubChem.
